Screening results deposited in PubChem BioAssay by National Center for Advancing Translational Sciences (NCATS).
DT40 TDP1 no CPT: qHTS for Inhibitors of human tyrosyl-DNA phosphodiesterase 1 (TDP1): qHTS in cells in absence of CPT; DT40 Tdp1-/- hTDP1 cells, no CPT, ATP luminescence, 48 h; Potency, µM (doses to about 46.2 µM), usual class: inhibitors; actives 15% (n = 420,000); AID 686978, 2013; also: nearly all actives have a fitted effect of over 55% in size
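Readout: luminescence from CellTiter-Glo after 30 min in the dark at RT. Cells: DT40 Tdp1-/- with stable hTDP1, 400/well. Exposure: compounds alone, ≥48 hr, 37 °C.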
HT1080 IDH1KD tx: kills HT-1080 cells with IDH1 knockdown; HT-1080 IDH1 knockdown viability, ATP luminescence, 48 h; Potency, µM (highest dose often 46.1 µM), hits mostly cytotoxic; actives 2% (n = 360,000); AID 686971
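Luminescent ATP read-out (CellTiter-Glo, 10 min at room temperature) after 48 h compound exposure at 37 °C gave viability of IDH1-knockdown HT-1080 cells. Activity was normalised to DMSO and cell-free wells, then fitted as concentration-response curves.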
HepG2 tox: counter-screen for TGF-b inhibitors: cytotoxicity in HepG2 cells; HepG2 CAGA-GFP viability, ATP luminescence, 18 h; AID 588856; actives 0.76% (n = 410,000); Potency, µM (highest dose often 46.1 µM), most hits filed as cytotoxic
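CellTiter-Glo luminescence gave cytotoxicity after 18 hours at 37 degrees C. The cells were HepG2 CAGA-GFP in 1% FBS DMEM, stimulated with 500 pg/mL TGF-beta after compound addition. %Activity was normalised to no-cell wells (complete cell-killing) and DMSO (no toxicity), and curves were fitted and classified.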
TDP1 cell CPT: DT40-hTDP1 cell growth loss with CPT | Potency, µM (titrated, usually from 46.2 µM), hits mostly inhibitors | chicken DT40 Tdp1-/-;hTDP1 cells + 20 nM CPT, ATP luminescence, 48 h | actives 12% (n = 420,000); also: nearly all actives have a fitted effect of over 55% in size
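Chicken DT40 Tdp1-/- cells stably complemented with human TDP1 were seeded at 400 cells/well in medium containing 20 nM camptothecin, exposed to pin-transferred compounds, and grown at 37 °C for at least 48 hr. Viability was read as ATP luminescence.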
TGFb SMAD3 inh: inhibitors of TGF-b signaling; Potency, µM (series often up to 46.1 µM), actives largely listed as inhibitors; AID 588855; actives 1.2% (n = 410,000); HepG2 CAGA-GFP TGF-b/SMAD3 reporter, GFP fluorescence, 18 h; TGF-beta stimulated, 500 pg/mL final; also: nearly all actives have a fitted effect of over 65% in size
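Cell-based qHTS in HEPG2 carrying a CAGA-GFP Smad reporter; compounds added before 500 pg/mL final TGF-beta, 18 h incubation at 37 degrees C, GFP fluorescence quantified per cell by imaging cytometry.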
HT1080NT lethal: kills 2HG-producing HT-1080-NT fibrosarcoma cells. HT-1080-NT fibrosarcoma viability, CellTiter-Glo ATP luminescence, 48 h. actives 1.6% (n = 360,000). Potency, µM (highest dose often 46.1 µM), most hits filed as cytotoxic. AID 686970;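 also: NT is the 2HG producing partner of a matched IDH1 knockdown line; nearly all actives have a fitted effect of over 55% in size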
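750 cells/well, RPMI + 5% FBS; 2 h settle, compound pin-transfer, 48 h at 37 degrees C. CellTiter-Glo 10 min RT, luminescence. Normalized to DMSO and media-only wells.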
Of the large screens only hits and unclear results are named; the others gave an inactive call. Only some compounds are listed: those with a hit (about 17% of all), similar ones and a draw of the others. Calls follow the shape of the dose curve; as a rule, active = well fitted curve in the direction sought with a large enough effect; inconclusive = small, poorly fitted or top-dose-only effect, or another doubt; inactive = no such curve, though single readings can be large; an effect the other way counts as inactive or inconclusive.

COc1ccc(C(=O)Nc2nc(CC(=O)NCCc3cccc(OC)c3)cs2)cc1	DT40 TDP1 no CPT 15µM, TDP1 cell CPT inconclusive
O=C(c1cc(C(F)(F)F)cc(C(F)(F)F)c1)N1CCC2(CC1)CCN(c1ccccc1)CC2	none (no result: HT1080 IDH1KD tx, HepG2 tox, TGFb SMAD3 inh, HT1080NT lethal)
COc1cccc(CNC(=O)c2ccccc2-c2ccccc2)c1	TDP1 cell CPT inconclusive
CCN(CC)S(=O)(=O)c1ccc2c(c1)nc(CCC(=O)Nc1ccccc1Cc1ccccc1)n2CC	DT40 TDP1 no CPT 23µM, TDP1 cell CPT 21µM, TGFb SMAD3 inh inconclusive
CN(C(=O)c1cccc(NC(=O)Cc2cccc(NC(=O)C3CCCN(C(=O)C4CCC4)C3)c2)c1)C1CCC1 (stereo not drawn)	DT40 TDP1 no CPT 23µM, TDP1 cell CPT inconclusive, TGFb SMAD3 inh inconclusive
CC(C)C1N(C(=O)N2CCOCC2)CCN1S(=O)(=O)c1ccccc1 (stereo not drawn)	none
CCCCC1(CO)C(=O)N(c2ccccc2)N(c2ccccc2)C1=O	DT40 TDP1 no CPT inconclusive, TDP1 cell CPT inconclusive
Cc1cccc(CCNC(=O)c2nn(C)c3c2CSc2ccccc2-3)c1	DT40 TDP1 no CPT inconclusive, TGFb SMAD3 inh inconclusive (no result: HT1080 IDH1KD tx, HT1080NT lethal)
CCc1ccc(Nc2n[n+](-c3ccccc3)c(-c3ccc(N(CC)CC)cc3)s2)cc1	DT40 TDP1 no CPT 9.2µM, HT1080 IDH1KD tx inconclusive, TDP1 cell CPT 6.5µM, TGFb SMAD3 inh inconclusive, HT1080NT lethal inconclusive
O=C(c1ccc2c3n(nc2c1)-c1ccc(Cl)cc1CO3)N1CCOCC1	DT40 TDP1 no CPT inconclusive, TDP1 cell CPT inconclusive, HT1080NT lethal inconclusive
Cc1ccc(CCNC(=O)c2cc3c(=O)oc4ccccc4c3s2)cc1	none (no result: HT1080 IDH1KD tx, HT1080NT lethal)
CN(C(=O)CSc1nc2ccc(NC(=O)CCc3ccccc3)cc2s1)c1ccccc1	DT40 TDP1 no CPT 15µM, TDP1 cell CPT 18µM, TGFb SMAD3 inh inconclusive (no result: HT1080 IDH1KD tx, HT1080NT lethal)
COc1cc(C2c3c(oc4ccccc4c3=O)C(=O)N2Cc2ccncc2)ccc1O (stereo not drawn)	none
COc1cc(NC(=O)[C@@H]2O[C@H](CO)[C@@H](O)[C@H]2O)cc(OC)c1OC	none
COc1cccc(CNC(=O)Cc2csc(NC(=O)Nc3ccccc3OC)n2)c1	DT40 TDP1 no CPT 21µM, TDP1 cell CPT inconclusive
CCCOc1cc(C)c(Cl)cc1S(=O)(=O)N(CC)CC	DT40 TDP1 no CPT inconclusive, TDP1 cell CPT 18µM
O=C(Nc1ccc(-c2cn3ccsc3n2)cc1)c1ccc(F)c(S(=O)(=O)N2CCOCC2)c1	DT40 TDP1 no CPT 23.1µM, TDP1 cell CPT inconclusive
Cc1cc(C)n(-c2ccc(Cl)c(C(=O)Nc3ccc(-c4nnc5n4CCCCC5)cc3)n2)n1	DT40 TDP1 no CPT 1.84µM, TDP1 cell CPT 2.06µM
COc1ccc(Cl)cc1NC(=O)C(C)N1CCN(C/C=C/c2ccccc2)CC1 (stereo not drawn)	DT40 TDP1 no CPT 21µM, HT1080 IDH1KD tx inconclusive, TDP1 cell CPT inconclusive, TGFb SMAD3 inh inconclusive, HT1080NT lethal inconclusive
COC(=O)CCCC1=CC2=CC(=O)C(C)(OC(=O)c3cccs3)C(=O)C2=CN1CCc1c[nH]c2ccccc12 (stereo not drawn)	none
CCOC(=O)CC(=O)CSc1nc2c(cc1C#N)CCC2	DT40 TDP1 no CPT 21µM, TDP1 cell CPT 8.2µM, TGFb SMAD3 inh inconclusive, HT1080NT lethal inconclusive
Cc1nn(CC(=O)N(C)Cc2ccccc2)c(=O)c2cccn12	none
CC(C)=CCc1c(O)cc(O)c2c1OC(c1ccc(O)cc1)CC2=O (stereo not drawn)	DT40 TDP1 no CPT inconclusive, TDP1 cell CPT inconclusive
CCOC(=O)C1CCCN(S(=O)(=O)c2cc(Br)cc3c2N(C(C)=O)CC3)C1 (stereo not drawn)	none
O=C(NCCc1cccs1)Nc1ccc2nc([C@@H]3O[C@H](CO)[C@@H](O)[C@H]3O)[nH]c2c1	none
CC(=O)Nc1ccc(-c2ccnc3c2CC(C(=O)NCc2ccc(N4CCN(C)CC4)cc2)O3)cc1 (stereo not drawn)	DT40 TDP1 no CPT inconclusive, TDP1 cell CPT inconclusive
Cc1ccc(S(=O)(=O)NN=Cc2cc(Cl)ccc2O)cc1	none
